High-throughput results (PubChem)
LASV entry inh = qHTS for Inhibitors of binding or entry into cells for Lassa Virus; Lassa virus pseudotype entry inhibition, cell reporter; Potency, µM (series often up to 37.9 µM), for inactives: at the top dose activity change, negative = inhibition, most hits filed as inhibitors; 1.2% of 300,000 active; AID 540256, 2011; calls by dose curve; tested in HEK293 cells; further: potency means the concentration at half of the fitted maximal effect; nearly all actives have a fitted effect of over 50% in size
VACV mCherry inh = qHTS for Stage-Specific Inhibitors of Vaccinia Orthopoxvirus: mCherry Reporter Primary qHTS; Vaccinia virus mCherry reporter infection, fluorescence; Potency, µM (highest dose often 36.5 µM), for the others: at the top dose activity change, negative = inhibition, hits mostly inhibitors; 0.63% of 310,000 active; AID 720579, 2013; calls by dose curve; tested in A549 cells; further: potency means the concentration at half of the fitted maximal effect; nearly all actives have a fitted effect of over 35% in size
FMDV inh = High Throughput Screening for Foot and Mouth Disease Virus Antivirals; FMDV antiviral cell-based qHTS; Potency, µM (top dose mostly 57.9 µM), inactives show at the highest dose activity change, negative = inhibition, hits mostly inhibitors; 1.2% of 410,000 active; AID 1159524, 2015; calls by dose curve; tested in HEK293T cells; further: read-out not given here; potency means the concentration at half of the fitted maximal effect; nearly all actives have a fitted effect of over 45% in size
HCMV antiviral = qHTS Assay for inhibitors of the human cytomegalovirus (HCMV) | HFF cells, HCMV-luciferase reporter, 72 h; active compounds read low | activity change, negative = inhibition, % at 57.5 µM | 4.5% of 410,000 active | AID 1259415, 2018; in the data active means activity change below about -60%; inconclusive means no clear call, values can overlap the other calls; inactive means above about -39%
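HFF cells seeded 16 h at 37C, treated with compounds, infected with luciferase-reporter HCMV at MOI 1 PFU/cell; luciferase read at 72 h post infection, normalized to buffer-only and Salinomycin controls.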
VACV Venus inh = qHTS for Stage-Specific Inhibitors of Vaccinia Orthopoxvirus: Venus Reporter Primary qHTS. Vaccinia virus Venus reporter expression, fluorescence. Potency, µM (highest dose often 36.5 µM), for the others: at the highest dose activity change, negative = inhibition, usual class: inhibitors. 0.46% of 330,000 active; calls by dose curve; tested in A549 cells; further: potency means the concentration at half of the fitted maximal effect; nearly all actives have a fitted effect of over 30% in size
MARV entry inh = qHTS for inhibitors of binding or entry into cells for Marburg Virus | 1.8% of 300,000 active | Marburg virus pseudotyped entry inhibition, cell reporter | Potency, µM (series often up to 37.8 µM), inactives show at the highest dose activity change, negative = inhibition, hits mostly inhibitors; calls by dose curve; tested in HEK293 cells; further: potency means the concentration at half of the fitted maximal effect
* hit, by the source's call; i = inactive; ? = inconclusive; / = not tested or not shown; [ ] = remark or other dose. An excerpt weighted towards active compounds, which were near 6.5% of everything screened. On the % scale 0 is the no-effect control and ±100 the full control effect.

SMILES	LASV entry inh	VACV mCherry inh	FMDV inh	HCMV antiviral	VACV Venus inh	MARV entry inh
O=C(/C=C/c1cccc([N+](=O)[O-])c1)c1ccc([N+](=O)[O-])o1	/	?	?	-10	13µM*	/
COC(=O)c1c(C)[nH]c(C(=O)/C=C/c2ccc(C)cc2)c1C	/	/	?	-90*	/	/
C=CC1=C2C=C(C3CC3)N(Cc3ccc4c(c3)OCO4)C=C2C(=O)C(C)(OC(=O)c2ccco2)C1=O (stereo not given)	/	/	/	/	/	-5%[14.2 µM]
CCc1ccccc1NC(=O)CSc1ncc2c(n1)-c1ccccc1N(Cc1ccc(C)cc1)S2(=O)=O	-20%[46.1 µM]	-24%	-22%	-5	-23%	/
N[C@@H](Cc1cc(CP(=O)(O)O)cc(-c2ccccc2Cl)c1)C(=O)O	/	/	-10%	/	/	/
Cc1nn(-c2ccc(NC(=O)c3ccncc3)cc2)c(C)c1Cl	?	-12%	18µM*	-91*	-14%	?
Cc1cc(CNC(=O)c2cnn(-c3ncc4c(n3)-c3ccccc3CCC4)c2C2CC2)on1	/	i	21%	/	-8%	/
COc1cc([C@H]2C(C(=O)c3cccs3)=C(O)C(=O)N2c2cc(C)on2)ccc1O	/	/	/	/	/	11%[46.1 µM]
CCCCCCN1C[C@H](n2cc(-c3ccc(F)cc3)nn2)[C@@H](O)C[C@@H]1c1ccc(Cl)cc1	/	?	-6%	-102*	14µM*	/
COc1ccccc1/C=C/C(=O)OCC(=O)c1c(N)n(C)c(=O)n(C)c1=O	18%	-16%	-2%	-22	-15%	0.89µM*
Cc1cccc(N2CCN(C(=O)c3c(C)nn(Cc4ccccc4Cl)c3C)CC2)c1C	?	/	35µM*	?	?	?
Oc1ccc(Cl)cc1-c1cc(-c2cccc(Br)c2)n[nH]1	?	/	6%	-93*	/	?
COc1ccc([C@H]2C[C@H](O)[C@@H](n3cc(COC(=O)c4ccccc4)nn3)CN2CC2CCCCC2)cc1	?	-26%	?	-90*	?	/
CC(OC(=O)c1ccccc1NS(=O)(=O)c1cccc(C(F)(F)F)c1)C(=O)N(C)Cc1ccccc1 (stereo not given)	?	-8%	-2%	?	-15%	7.1µM*
CCN=C1S/C(=C\c2ccc(O)c(OCC)c2)C(=O)N1CC	13µM*	?	-8%	-6	?	?
CN(Cc1cccs1)c1ncnc2sccc12	-23%	/	?	-78*	/	-37%
Cc1cccc(Cn2c(=O)n(Cc3ccc4c(c3)OCO4)c(=O)c3oc4ccccc4c32)c1	-1%[46.1 µM]	-2%	-22%	5	-3%	/
Cc1ccc(OCCCn2c(CO)nc3ccccc32)cc1	-27%	/	-19%	-13	-22%	-33%
Cc1cccc(OCCCn2c(=O)oc3ccc(C)cc32)c1	10%	-14%	-8%	-80*	-2%	1%
CC(C)Cc1cc(C(=O)NCC2Cc3cc(F)cc(-c4ccccn4)c3O2)no1 (stereo not given)	/	-5%	6%	/	0%	/
CCOc1ccc(NC(=O)c2ccc3c(c2)N(Cc2ccc(F)cc2)C(=O)CS3=O)cc1 (stereo not given)	/	-11%	-16%	-5	-8%	-1%
Cn1c(Oc2ccc(Cl)cc2)nc2c1c(=O)n(Cc1ccc(F)cc1)c(=O)n2C	1%[46.1 µM]	9%	16µM*	-9	15%	1%[46.1 µM]
COc1ccc(-c2csc(NC(=O)CS(=O)(=O)c3ccccc3)n2)cc1	?	-8%	?	12	-16%	?
Cc1cc2[nH]c3c(c[n+](C)c4ccccc34)c2cc1C	/	/	-5%	-98*	/	/
CC(C)(CNC(=O)c1cnn(-c2nccc(-c3ccccc3F)n2)c1C1CC1)N1CCOCC1	/	-20%	-2%	/	-15%	/
SMILES	LASV entry inh	VACV mCherry inh	FMDV inh	HCMV antiviral	VACV Venus inh	MARV entry inh
CCC(C)C(=O)N[C@@H](c1ccccc1)[C@@H](O)C(=O)O[C@H]1C[C@@]2(O)[C@@H](OC(=O)c3ccccc3)C3[C@](C)(C(=O)[C@H](OC(C)=O)C(=C1C)C2(C)C)[C@@H](O)C[C@H]1OC[C@@]31OC(C)=O (stereo not given in full)	/	-5%	-18%	21	-23%	/
COc1ccc(CNC(=O)CSc2nnc(C)c3c(C)n(-c4ccccc4)nc23)c(OC)c1	?	-13%	?	-65*	-13%	/
Cc1ccc(NN2C(=O)C=C(c3ccccc3)C2=O)cc1	?	-2%	20µM*	5	-17%	11µM*
Cc1cc(C)c(-c2cc([C@H](C)ON=C[C@@H](C)[C@H](OCc3ccccc3)C(C)C)on2)c(C)c1	/	/	/	/	/	6%[14.2 µM]
COc1ccc(OC)c(NC(=O)Cn2c(=O)n(-c3ccc(Cl)cc3)c(=O)c3c(C)c(C)sc32)c1	11%[46.1 µM]	?	-19%	3	?	-2%[46.1 µM]
Cc1cccc(NC(c2ccccc2F)c2ccc3ccc(C)nc3c2O)n1 (stereo not given)	15%[46.1 µM]	?	-18%	-18	-25%	/
CCCCN1CC(COc2ccc(OC)cc2)OCCS1(=O)=O (stereo not given)	/	/	/	-22	/	/
S=C(Nc1ccc(Nc2ccccc2)cc1)NC1CCCCCC1	?	?	28µM*	-87*	-24%	?
Cc1cccc(NC(=O)NCc2ccc3[nH]c(C)cc3c2)c1	/	i	30%	6	-11%	/
O=C(O)c1nc2ccccc2nc1C(=O)O	11%	/	24%	85	/	9%
Cc1ccc(CNC(=O)CSc2ccc(-c3ccccn3)nn2)cc1	?	7.1µM*	20%	3	?	?
N=C1S/C(=C\c2ccco2)C(=O)N1c1nccs1	/	?	-2%	-115*	-23%	/
CN(C)S(=O)(=O)c1ccc(N2CCCC2)c(C(=O)Nc2ccccc2)c1	5%	-17%	-19%	-67*	-14%	7%
COc1cccc(CN2C(=O)CN(C3CCCCC3)C(=O)C2c2ccc(OC(C)C)c(OC)c2)c1 (stereo not given)	?	-2%	0%	-2	-13%	/
Cc1cc(C)c2c(CC(=O)NC(C)C)coc2c1	-1%	-1%	4%	-61*	1%	-18%[46.1 µM]
CCOc1ccc2nc(Nc3nc(CSc4nnnn4-c4ccccc4)cc(=O)[nH]3)nc(C)c2c1	?	/	-7%	-28	/	?
CC1CN(CC(=O)NCC2(N3CCOCC3)CCCC2)Cc2cc(Cl)ccc2O1 (stereo not given)	/	-8%	-4%	/	-11%	/
S=C(NCCCc1cnc[nH]1)NCCCN(Cc1ccc(Cl)cc1)c1ccc(-c2ccccc2)cn1	/	-23%	/	/	?	/
N#Cc1c(N2CCCC(O)C2)nc(N)c2c(N)nc3c(c12)CC(=O)N3C12CC3CC(CC(C3)C1)C2 (stereo not given)	8.2µM*	/	-26%	70	/	?
